# Values joined by “and” are separate entries in the source; they are usually repeats but may differ in a detail not shown here. Identical values can stand only once. About 79,000 compounds went through this panel and 15% of them were active in at least one assay; those are over-represented in the sample as a whole. Some compounds were tested as several samples or in several runs, with calls that do not always agree. Active and inactive are the calls of the source. Rule as the data show it: active = growth inhibition above about 70%; inactive = the rest.
# Legend:
# [1] = NCI Yeast Anticancer Drug Screen. Data for the rad50 strain (AID 155);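 also: 0% = growth of vehicle-only cultures of the same strain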; details: S. cerevisiae rad50 strain growth inhibition, stronger effect = higher value
# Method in brief: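 Growth of the mutant yeast was measured after compound exposure and referenced to vehicle-treated cultures.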
# [2] = NCI Yeast Anticancer Drug Screen. Data for the mec2-1 strain (AID 157); details: S. cerevisiae mec2-1 strain, stronger effect = higher value
# Method in brief: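 mec2-1 yeast strain, carrying an alteration in DNA damage repair or cell cycle control, was exposed to compounds; growth inhibition was measured relative to vehicle-treated controls.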
# [3] = NCI Yeast Anticancer Drug Screen. Data for the sgs1 mgt1 strain (AID 161);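 also: 0% = growth of cultures given vehicle only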; details: S. cerevisiae sgs1 mgt1 strain, stronger effect = higher value
# Method in brief: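 Growth of a repair-deficient yeast mutant was monitored after compound treatment and expressed as inhibition relative to vehicle-treated cultures.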
# [4] = NCI Yeast Anticancer Drug Screen. Data for the cln2 rad14 strain (AID 165);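 also: 0% = growth equal to vehicle treated cultures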; details: S. cerevisiae cln2 rad14 strain, stronger effect = higher value
# Method in brief: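 Yeast carrying cln2 and rad14 alterations (cell cycle control and DNA damage repair) were exposed to compounds. Growth inhibition was measured against vehicle-treated controls.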
# [5] = NCI Yeast Anticancer Drug Screen. Data for the bub3 strain (AID 167); details: S. cerevisiae bub3 mutant strain, stronger effect = higher value
# Method in brief: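 Whole-cell yeast assay. The mutant strain was incubated with compounds, and growth inhibition was determined by comparison with vehicle-treated cells.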
# [6] = NCI Yeast Anticancer Drug Screen. Data for the wt2 strain (AID 169);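 also: 0% = growth of vehicle-treated yeast cultures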; details: S. cerevisiae wt2 strain growth inhibition, stronger effect = higher value
# Method in brief: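 Yeast cells were exposed to test compounds, and growth inhibition was measured relative to vehicle-treated controls.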
# [7] = NCI Yeast Anticancer Drug Screen. Data for the mlh1 rad18 strain (AID 175); details: S. cerevisiae mlh1 rad18 strain growth inhibition, stronger effect = higher value
# Method in brief: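 Growth inhibition of the yeast strain was measured after compound exposure and expressed relative to vehicle-treated controls. The strain carries defined defects in DNA damage repair.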
# [8] = at 5.0 µM (retest, dose inferred, filed as 0.5)
# [9] = at 50.0 µM (retest, dose inferred, filed as 5.0)
smiles,measurement,setting,value
c1ccc2nc3c(ccc4ccccc43)cc2c1,growth inhibition,[1]; [8],22% (inactive)
same,growth inhibition,[1]; [9],31% (inactive)
same,growth inhibition,[1]; at 50.0 µM,86% (active)
same,growth inhibition,[2]; [8],41% (inactive)
same,growth inhibition,[2]; [9],45% (inactive)
same,growth inhibition,[2]; at 50.0 µM,75.9% (active)
same,growth inhibition,[3]; [8],-17% (inactive)
same,growth inhibition,[3]; [9],94% (active)
same,growth inhibition,[3]; at 50.0 µM,84.5% (active)
same,growth inhibition,[4]; [8],5% (inactive)
same,growth inhibition,[4]; [9],91% (active)
same,growth inhibition,[4]; at 50.0 µM,68.7% (inactive)
same,growth inhibition,[5]; [8],0% (inactive)
same,growth inhibition,[5]; [9],99% (active)
same,growth inhibition,[5]; at 50.0 µM,84% (active)
same,growth inhibition,[6]; at 1.2 µM,18% (inactive)
same,growth inhibition,[6]; at 3.7 µM,16% (inactive)
same,growth inhibition,[6]; at 11.0 µM,64% (inactive)
same,growth inhibition,[6]; at 33.0 µM,94% (active)
same,growth inhibition,[6]; at 100.0 µM,89% (active)
same,growth inhibition,[7]; [8],20% (inactive)
same,growth inhibition,[7]; [9],49% (inactive)
same,growth inhibition,[7]; at 50.0 µM,83% (active)
Cc1nc(N=C(N)N)nc2ccc3ccccc3c12,growth inhibition,[1]; [8],39% (inactive)
same,growth inhibition,[1]; [9],38% (inactive)
same,growth inhibition,[1]; at 50.0 µM,80.8% (active)
same,growth inhibition,[2]; [8],43% (inactive)
same,growth inhibition,[2]; [9],69% (inactive)
same,growth inhibition,[2]; at 50.0 µM,37.9% (inactive)
same,growth inhibition,[3]; [8],-13% (inactive)
same,growth inhibition,[3]; [9],98% (active)
same,growth inhibition,[3]; at 50.0 µM,64.7% (inactive)
same,growth inhibition,[4]; [8],62% (inactive)
same,growth inhibition,[4]; [9],99% (active)
same,growth inhibition,[4]; at 50.0 µM,34.8% (inactive)
same,growth inhibition,[5]; [8],-14% (inactive)
same,growth inhibition,[5]; [9],96% (active)
same,growth inhibition,[5]; at 50.0 µM,63.9% (inactive)
same,growth inhibition,[6]; at 1.2 µM,6% (inactive)
same,growth inhibition,[6]; at 3.7 µM,12% (inactive)
same,growth inhibition,[6]; at 11.0 µM,0% (inactive)
same,growth inhibition,[6]; at 33.0 µM,30% (inactive)
same,growth inhibition,[6]; at 100.0 µM,97% (active)
same,growth inhibition,[7]; [8],28% (inactive)
same,growth inhibition,[7]; [9],34% (inactive)
same,growth inhibition,[7]; at 50.0 µM,69.6% (inactive)
Cc1nc2cc(Cl)ccc2n1-c1ccccc1,growth inhibition,[1]; [8],39% (inactive)
same,growth inhibition,[1]; [9],92% (active)
same,growth inhibition,[1]; at 50.0 µM,66.9% (inactive)
same,growth inhibition,[2]; [8],38% (inactive)
same,growth inhibition,[2]; [9],98% (active)
same,growth inhibition,[2]; at 50.0 µM,17% (inactive)
same,growth inhibition,[3]; [8],-7% (inactive)
same,growth inhibition,[3]; [9],94% (active)
same,growth inhibition,[3]; at 50.0 µM,77.2% (active)
same,growth inhibition,[4]; [8],32% (inactive)
same,growth inhibition,[4]; [9],99% (active)
same,growth inhibition,[4]; at 50.0 µM,44% (inactive)
same,growth inhibition,[5]; [8],4% (inactive)
same,growth inhibition,[5]; [9],97% (active)
same,growth inhibition,[5]; at 50.0 µM,76.5% (active)
same,growth inhibition,[6]; at 1.2 µM,7% (inactive)
same,growth inhibition,[6]; at 3.7 µM,11% (inactive)
same,growth inhibition,[6]; at 11.0 µM,9% (inactive)
same,growth inhibition,[6]; at 33.0 µM,37% (inactive)
same,growth inhibition,[6]; at 100.0 µM,96% (active)
same,growth inhibition,[7]; [8],36% (inactive)
same,growth inhibition,[7]; [9],85% (active)
same,growth inhibition,[7]; at 50.0 µM,60.2% (inactive)
COc1nc(N)c(NC2OCC(O)C(O)C2O)c(=O)n1C (centres undefined),growth inhibition,[1]; at 50.0 µM,-32.8% (inactive) [middle of 5 runs]
COc1ccc(CC(=O)c2ccc(O)cc2O)cc1,growth inhibition,[1]; [8],30% (inactive)
same,growth inhibition,[1]; [9],90% (active)
same,growth inhibition,[1]; at 50.0 µM,49.5% (inactive)
same,growth inhibition,[2]; [8],38% (inactive)
same,growth inhibition,[2]; [9],80% (active)
same,growth inhibition,[2]; at 50.0 µM,42.3% (inactive)
same,growth inhibition,[3]; [8],-22% (inactive)
same,growth inhibition,[3]; [9],73% (active)
same,growth inhibition,[3]; at 50.0 µM,54.8% (inactive)
same,growth inhibition,[4]; [8],64% (inactive)
same,growth inhibition,[4]; [9],76% (active)
same,growth inhibition,[4]; at 50.0 µM,52.2% (inactive)
same,growth inhibition,[5]; [8],-6% (inactive)
same,growth inhibition,[5]; [9],71% (active)
same,growth inhibition,[5]; at 50.0 µM,77.1% (active)
same,growth inhibition,[6]; at 1.2 µM,-4% (inactive)
same,growth inhibition,[6]; at 3.7 µM,-4% (inactive)
same,growth inhibition,[6]; at 11.0 µM,-13% (inactive)
same,growth inhibition,[6]; at 33.0 µM,14% (inactive)
same,growth inhibition,[6]; at 100.0 µM,91% (active)
same,growth inhibition,[7]; [8],19% (inactive)
same,growth inhibition,[7]; [9],97% (active)
same,growth inhibition,[7]; at 50.0 µM,53.1% (inactive)
C[n+]1c2cc(N)ccc2cc2ccc(N)cc21,growth inhibition,[1]; [8],55% (inactive) and 100% (active)
same,growth inhibition,[1]; [9],98% (active) and 99% (active)
same,growth inhibition,[1]; at 50.0 µM,97.4% (active) and 75.2% (active)
same,growth inhibition,[2]; [8],11% (inactive) and 100% (active)
same,growth inhibition,[2]; [9],99% (active) and 100% (active)
same,growth inhibition,[2]; at 50.0 µM,75.3% (active) and 79% (active)
same,growth inhibition,[3]; [8],3% (inactive) and -17% (inactive)
same,growth inhibition,[3]; [9],97% (active) and 44% (inactive)
same,growth inhibition,[3]; at 50.0 µM,67.9% (inactive) and 78.2% (active)
same,growth inhibition,[4]; [8],10% (inactive) and 35% (inactive)
same,growth inhibition,[4]; [9],97% (active) and 64% (inactive)
same,growth inhibition,[4]; at 50.0 µM,53.9% (inactive) and 39.6% (inactive)
same,growth inhibition,[5]; [8],-1% (inactive) and -18% (inactive)
same,growth inhibition,[5]; [9],99% (active) and 88% (active)
same,growth inhibition,[5]; at 50.0 µM,86.5% (active) and 81.6% (active)
same,growth inhibition,[6]; at 1.2 µM,-6% (inactive)
same,growth inhibition,[6]; at 3.7 µM,-12% (inactive)
same,growth inhibition,[6]; at 11.0 µM,4% (inactive)
same,growth inhibition,[6]; at 33.0 µM,25% (inactive)
same,growth inhibition,[6]; at 100.0 µM,84% (active)
same,growth inhibition,[7]; [8],28% (inactive) and 100% (active)
same,growth inhibition,[7]; [9],97% (active) and 100% (active)
same,growth inhibition,[7]; at 50.0 µM,91.3% (active) and 83.5% (active)
CC(c1ccccc1)c1ccc(O)cc1 (centres undefined),growth inhibition,[1]; [8],0% (inactive)
same,growth inhibition,[1]; [9],73% (active)
same,growth inhibition,[1]; at 50.0 µM,46.9% (inactive) and 86.5% (active)
same,growth inhibition,[2]; [8],-3% (inactive)
same,growth inhibition,[2]; [9],57% (inactive)
same,growth inhibition,[2]; at 50.0 µM,33.2% (inactive) and 81% (active)
same,growth inhibition,[3]; [8],-1% (inactive)
same,growth inhibition,[3]; [9],49% (inactive)
same,growth inhibition,[3]; at 50.0 µM,6.55% (inactive) and 85.7% (active)
same,growth inhibition,[4]; [8],0% (inactive)
same,growth inhibition,[4]; [9],56% (inactive)
same,growth inhibition,[4]; at 50.0 µM,24.6% (inactive) and 65.2% (inactive)
same,growth inhibition,[5]; [8],-9% (inactive)
same,growth inhibition,[5]; [9],51% (inactive)
same,growth inhibition,[5]; at 50.0 µM,40.4% (inactive) and 66.4% (inactive)
CC[N+](C)(C)c1ccccc1,growth inhibition,[1]; [8],42% (inactive)
same,growth inhibition,[1]; [9],90% (active)
same,growth inhibition,[1]; at 50.0 µM,61.8% (inactive)
same,growth inhibition,[2]; [8],48% (inactive)
same,growth inhibition,[2]; [9],93% (active)
same,growth inhibition,[2]; at 50.0 µM,26.7% (inactive)
same,growth inhibition,[3]; [8],-40% (inactive)
same,growth inhibition,[3]; [9],1% (inactive)
same,growth inhibition,[3]; at 50.0 µM,48.2% (inactive)
same,growth inhibition,[4]; [8],46% (inactive)
same,growth inhibition,[4]; [9],24% (inactive)
same,growth inhibition,[4]; at 50.0 µM,17.9% (inactive)
same,growth inhibition,[5]; [8],-1% (inactive)
same,growth inhibition,[5]; [9],28% (inactive)
same,growth inhibition,[5]; at 50.0 µM,74.2% (active)
same,growth inhibition,[6]; at 1.2 µM,-24% (inactive)
same,growth inhibition,[6]; at 3.7 µM,-23% (inactive)
same,growth inhibition,[6]; at 11.0 µM,-25% (inactive)
same,growth inhibition,[6]; at 33.0 µM,-16% (inactive)
same,growth inhibition,[6]; at 100.0 µM,-24% (inactive)
same,growth inhibition,[7]; [8],45% (inactive)
same,growth inhibition,[7]; [9],82% (active)
same,growth inhibition,[7]; at 50.0 µM,28.9% (inactive)

# Source: PubChem BioAssay (NCI)
